Of roughly 8,800 targets only a part is listed; those with a hit were picked by preference. About 0.5% of all pairs of compound and target were hits. Values without a mark were called inactive.
How the values were obtained:
Experiment in all cases: log2 fold change, soluble protein after heating vs DMSO (PISA); higher = thermal stabilisation; K562 lysate, 10 uM; active = over 0.2 and 3.5 SD of the protein, either way, in both replicates (recomputed)
erlotinib = compound: C#Cc1cccc(Nc2ncnc3cc(OCCOC)c(OCCOC)cc23)c1 [erlotinib]
In short: (§1)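 A 30 min treatment with 10 μM compound was applied to crude K562 extract at 1 mg/mL protein in PBS pH 7.4 with 1 mM MgCl2. Heating for 3 min spanned 48°C-58°C, after which aliquots were pooled, adjusted to 0.5% NP-40 at 4°C and spun at 21,000xg for 90 min. TMTpro 16plex LC-MS/MS of the supernatant, with channel sums equalised, gave values recorded as log-two fold change in thermal stability against solvent controls, from duplicates.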

[1] = compound: C/C(=N\NC(=O)C1=CC(=CC=C1)S(=O)(=O)N2CCOCC2)/C3=C(C=CC(=C3)Cl)O
In short: as §1

[2] = compound: C1=CC(=CC=C1C2=NC3=C(N2)C=C(C=C3)C(=O)N)OC4=CC=C(C=C4)Cl
In short: as §1

[3] = compound: C1=CC2=C(C=CC(=C2)/C=C\3/C(=O)NC(=NCC4=CC=CS4)S3)N=C1
In short: as §1

[4] = compound: C1=CC2=NC=CN=C2C=C1/C=C/3\C(=O)NC(=O)S3
In short: as §1

[5] = compound: C1=CC=C(C=C1)C2=NC(=C(N2)C3=CC=NC=C3)C4=CC(=C(C=C4)Cl)O
In short: as §1

[6] = compound: C1=CC=C2C(=C1)C3=NNC4=CC=CC(=C43)C2=O
In short: as §1

[7] = compound: C1CCN(C1)C(=O)NC2=CC=CC(=C2)NC3=NC=C(C(=N3)NCCC4=CN=CN4)Br
In short: as §1

[8] = compound: C1CN(CCC1(CC2=CC=C(C=C2)Cl)N)C3=NC=NC4=C3C=CN4
In short: as §1

IRAK-1-4 Inhibitor I = compound: C1COCCN1CCN2C3=CC=CC=C3N=C2NC(=O)C4=CC(=CC=C4)[N+](=O)[O-] [IRAK-1-4 Inhibitor I]
In short: as §1

UniProt Q9Y6B2, sequence (Q9Y6B2 whole entry, looked up): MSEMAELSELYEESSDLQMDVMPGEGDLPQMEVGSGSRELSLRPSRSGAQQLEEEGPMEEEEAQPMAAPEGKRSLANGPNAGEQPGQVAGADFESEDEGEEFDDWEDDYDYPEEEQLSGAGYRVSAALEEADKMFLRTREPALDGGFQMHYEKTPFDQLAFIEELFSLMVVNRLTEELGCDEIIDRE
UniProt O94905, sequence (O94905 whole entry, looked up): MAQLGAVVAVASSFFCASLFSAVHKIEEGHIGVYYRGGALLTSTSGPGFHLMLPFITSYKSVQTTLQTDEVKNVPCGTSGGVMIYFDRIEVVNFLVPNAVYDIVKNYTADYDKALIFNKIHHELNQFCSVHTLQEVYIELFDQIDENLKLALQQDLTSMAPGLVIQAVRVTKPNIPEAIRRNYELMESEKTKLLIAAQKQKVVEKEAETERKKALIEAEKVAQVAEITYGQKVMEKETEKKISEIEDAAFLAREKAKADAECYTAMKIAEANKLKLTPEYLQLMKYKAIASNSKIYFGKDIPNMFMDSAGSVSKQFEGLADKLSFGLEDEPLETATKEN
UniProt Q96EK7, sequence (Q96EK7 whole entry, looked up): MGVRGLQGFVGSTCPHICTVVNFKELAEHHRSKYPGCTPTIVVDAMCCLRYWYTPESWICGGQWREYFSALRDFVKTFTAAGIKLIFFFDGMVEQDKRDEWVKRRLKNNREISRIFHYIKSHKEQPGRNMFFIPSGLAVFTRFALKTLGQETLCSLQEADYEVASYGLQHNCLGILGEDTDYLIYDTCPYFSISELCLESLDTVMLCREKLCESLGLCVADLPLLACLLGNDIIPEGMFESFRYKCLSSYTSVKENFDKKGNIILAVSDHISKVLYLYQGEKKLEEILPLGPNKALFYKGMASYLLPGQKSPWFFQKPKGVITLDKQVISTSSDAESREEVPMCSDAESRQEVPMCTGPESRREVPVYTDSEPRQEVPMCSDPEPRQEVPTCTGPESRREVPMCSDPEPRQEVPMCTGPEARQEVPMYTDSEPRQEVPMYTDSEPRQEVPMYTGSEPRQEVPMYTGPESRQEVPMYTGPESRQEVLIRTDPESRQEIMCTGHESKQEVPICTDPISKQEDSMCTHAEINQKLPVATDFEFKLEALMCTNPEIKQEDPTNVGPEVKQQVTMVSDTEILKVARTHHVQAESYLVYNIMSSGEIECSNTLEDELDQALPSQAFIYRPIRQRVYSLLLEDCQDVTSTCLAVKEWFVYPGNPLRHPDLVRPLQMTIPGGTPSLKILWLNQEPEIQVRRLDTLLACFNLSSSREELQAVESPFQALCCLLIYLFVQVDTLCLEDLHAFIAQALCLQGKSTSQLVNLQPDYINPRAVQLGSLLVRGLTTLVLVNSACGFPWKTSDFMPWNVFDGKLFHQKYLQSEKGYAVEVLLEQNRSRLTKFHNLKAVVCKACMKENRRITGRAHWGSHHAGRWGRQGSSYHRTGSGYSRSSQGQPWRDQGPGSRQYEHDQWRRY
UniProt P48507, sequence (P48507 whole entry, looked up): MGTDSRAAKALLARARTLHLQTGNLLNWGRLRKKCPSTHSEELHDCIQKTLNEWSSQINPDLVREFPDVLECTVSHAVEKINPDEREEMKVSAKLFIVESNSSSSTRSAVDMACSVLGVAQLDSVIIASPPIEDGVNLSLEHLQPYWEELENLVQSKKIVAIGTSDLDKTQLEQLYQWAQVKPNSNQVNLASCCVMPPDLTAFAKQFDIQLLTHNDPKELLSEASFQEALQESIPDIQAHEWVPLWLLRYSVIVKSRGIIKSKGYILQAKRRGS
UniProt O15117, sequence (O15117 whole entry, looked up): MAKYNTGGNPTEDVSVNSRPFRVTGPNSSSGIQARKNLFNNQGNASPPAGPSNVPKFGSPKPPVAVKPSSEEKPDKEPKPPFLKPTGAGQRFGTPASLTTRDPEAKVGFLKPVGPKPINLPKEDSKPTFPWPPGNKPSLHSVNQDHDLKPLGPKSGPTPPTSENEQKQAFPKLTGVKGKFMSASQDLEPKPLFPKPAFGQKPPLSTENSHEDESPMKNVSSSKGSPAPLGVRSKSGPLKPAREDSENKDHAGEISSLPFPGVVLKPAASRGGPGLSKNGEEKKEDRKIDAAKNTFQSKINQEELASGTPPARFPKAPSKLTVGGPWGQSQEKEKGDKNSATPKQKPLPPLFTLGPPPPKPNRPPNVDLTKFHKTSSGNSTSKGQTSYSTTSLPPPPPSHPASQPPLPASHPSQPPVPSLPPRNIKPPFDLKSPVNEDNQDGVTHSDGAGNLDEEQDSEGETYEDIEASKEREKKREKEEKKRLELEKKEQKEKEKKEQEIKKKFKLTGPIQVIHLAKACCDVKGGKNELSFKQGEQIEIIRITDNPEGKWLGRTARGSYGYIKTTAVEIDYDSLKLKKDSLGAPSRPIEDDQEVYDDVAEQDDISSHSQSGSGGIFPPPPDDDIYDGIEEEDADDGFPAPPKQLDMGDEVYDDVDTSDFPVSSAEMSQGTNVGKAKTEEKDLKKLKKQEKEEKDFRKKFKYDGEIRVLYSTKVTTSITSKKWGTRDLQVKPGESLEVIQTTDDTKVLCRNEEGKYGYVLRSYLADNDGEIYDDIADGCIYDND
UniProt P04406, sequence (P04406 whole entry, looked up): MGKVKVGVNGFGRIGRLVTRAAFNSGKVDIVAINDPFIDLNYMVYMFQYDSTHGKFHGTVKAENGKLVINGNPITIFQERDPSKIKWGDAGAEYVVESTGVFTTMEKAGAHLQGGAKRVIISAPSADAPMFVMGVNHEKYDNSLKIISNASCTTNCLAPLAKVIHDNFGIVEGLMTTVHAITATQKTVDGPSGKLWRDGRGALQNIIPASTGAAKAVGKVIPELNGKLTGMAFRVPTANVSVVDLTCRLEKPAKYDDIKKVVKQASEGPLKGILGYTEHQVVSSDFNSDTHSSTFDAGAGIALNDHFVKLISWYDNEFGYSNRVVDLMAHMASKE
UniProt Q9NX74, sequence (Q9NX74 whole entry, looked up): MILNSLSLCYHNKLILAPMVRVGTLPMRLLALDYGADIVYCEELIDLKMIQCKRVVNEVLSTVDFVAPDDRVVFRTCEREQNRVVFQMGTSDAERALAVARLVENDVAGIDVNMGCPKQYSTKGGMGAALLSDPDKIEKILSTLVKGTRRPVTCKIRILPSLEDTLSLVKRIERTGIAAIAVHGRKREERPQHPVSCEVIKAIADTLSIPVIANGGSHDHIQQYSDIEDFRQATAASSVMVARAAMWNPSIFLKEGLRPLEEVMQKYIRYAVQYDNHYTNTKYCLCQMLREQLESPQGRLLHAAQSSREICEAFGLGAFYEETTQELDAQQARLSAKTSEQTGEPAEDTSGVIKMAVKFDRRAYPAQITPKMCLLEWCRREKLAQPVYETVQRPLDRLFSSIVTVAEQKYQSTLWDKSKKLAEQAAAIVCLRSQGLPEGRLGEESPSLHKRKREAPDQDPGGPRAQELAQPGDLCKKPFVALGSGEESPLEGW
UniProt Q9P0K8, sequence (Q9P0K8 whole entry, looked up): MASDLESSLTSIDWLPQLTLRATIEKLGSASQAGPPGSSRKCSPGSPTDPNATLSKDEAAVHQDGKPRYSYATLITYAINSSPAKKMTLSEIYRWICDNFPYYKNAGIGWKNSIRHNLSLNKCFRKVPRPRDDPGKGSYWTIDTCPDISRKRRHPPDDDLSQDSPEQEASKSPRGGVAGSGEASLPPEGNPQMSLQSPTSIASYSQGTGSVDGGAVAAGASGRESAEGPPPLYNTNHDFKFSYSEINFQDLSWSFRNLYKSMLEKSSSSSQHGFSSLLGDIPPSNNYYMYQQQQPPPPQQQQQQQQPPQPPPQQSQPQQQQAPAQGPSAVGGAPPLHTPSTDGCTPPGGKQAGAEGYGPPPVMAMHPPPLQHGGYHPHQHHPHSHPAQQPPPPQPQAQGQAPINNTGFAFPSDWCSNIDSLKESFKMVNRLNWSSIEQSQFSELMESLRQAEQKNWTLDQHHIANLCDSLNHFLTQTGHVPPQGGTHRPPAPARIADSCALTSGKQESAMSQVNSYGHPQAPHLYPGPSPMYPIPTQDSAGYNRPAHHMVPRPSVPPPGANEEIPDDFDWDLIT
UniProt Q96PY5, sequence (Q96PY5 whole entry, looked up): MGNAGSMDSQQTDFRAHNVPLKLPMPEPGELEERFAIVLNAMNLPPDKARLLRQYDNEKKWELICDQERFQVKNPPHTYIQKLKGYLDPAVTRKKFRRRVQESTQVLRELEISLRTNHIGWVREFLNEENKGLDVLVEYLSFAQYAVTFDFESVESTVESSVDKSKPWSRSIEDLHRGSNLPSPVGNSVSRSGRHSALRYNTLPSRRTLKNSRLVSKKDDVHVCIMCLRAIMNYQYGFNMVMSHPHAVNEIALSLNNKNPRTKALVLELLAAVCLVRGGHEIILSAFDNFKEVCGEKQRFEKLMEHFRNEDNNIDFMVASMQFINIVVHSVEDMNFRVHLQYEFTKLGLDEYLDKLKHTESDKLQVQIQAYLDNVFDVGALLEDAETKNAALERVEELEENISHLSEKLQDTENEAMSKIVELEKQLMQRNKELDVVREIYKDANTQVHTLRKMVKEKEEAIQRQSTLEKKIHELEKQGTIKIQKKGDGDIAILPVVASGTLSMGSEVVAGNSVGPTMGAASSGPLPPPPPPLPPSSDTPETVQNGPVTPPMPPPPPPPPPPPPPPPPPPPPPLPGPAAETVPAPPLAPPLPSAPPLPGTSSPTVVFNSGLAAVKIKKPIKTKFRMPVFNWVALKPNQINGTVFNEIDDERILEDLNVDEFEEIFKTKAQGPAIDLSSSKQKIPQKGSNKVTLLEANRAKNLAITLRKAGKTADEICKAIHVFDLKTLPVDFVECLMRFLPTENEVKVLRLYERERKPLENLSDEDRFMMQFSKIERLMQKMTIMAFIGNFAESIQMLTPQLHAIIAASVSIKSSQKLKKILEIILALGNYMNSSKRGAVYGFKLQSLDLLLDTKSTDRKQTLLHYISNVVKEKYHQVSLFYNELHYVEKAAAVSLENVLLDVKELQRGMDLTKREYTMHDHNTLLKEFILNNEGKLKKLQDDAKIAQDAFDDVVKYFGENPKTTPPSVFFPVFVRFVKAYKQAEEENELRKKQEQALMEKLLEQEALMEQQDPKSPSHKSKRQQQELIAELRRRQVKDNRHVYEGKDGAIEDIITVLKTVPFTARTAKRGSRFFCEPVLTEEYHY

Target	log2 fold change (erlotinib)	log2 fold change [1]	log2 fold change [2]	log2 fold change [3]	log2 fold change [4]	log2 fold change [5]	log2 fold change [6]	log2 fold change [7]	log2 fold change [8]	log2 fold change (IRAK-1-4 Inhibitor I)
FAU (UniProt E9PR30)	-0.026	-1.8	-0.059	-0.048	0.016	-0.016	0	0.011	-0.021	0.053
EMC7 (UniProt Q9NPA0)	0.023	-0.011	-0.009	-0.02	-0.044	-0.011	-0.052	-0.002	0.011	0.02
EXOC3 (UniProt O60645)	0.033	0.027	0.006	0.033	0.039	0.011	-0.04	0.018	-0.001	0.013
EPN2 (UniProt O95208)	0.054	-0.08	-0.001	-0.011	-0.059	-0.039	0.003	-0.003	0.007	-0.005
EDARADD (UniProt Q8WWZ3)	0.013	-0.022	0.045	0.019	-0.027	0.049	-0.03	-0.035	-0.064	0.031
FARSA (UniProt Q9Y285)	0.045	-0.001	-0.054	0.009	0	0.119	-0.005	0.009	-0.023	-0.018
FUBP3 (UniProt Q96I24)	-0.023	0.003	0.04	0.007	-0.009	-0.141	-0.033	-0.038	0.003	0.023
EFCAB14 (UniProt O75071)	0.019	0.115	0.043	-0.036	-0.019	-0.042	-0.022	0.01	0.042	0.011
FLT4 (UniProt P35916)	0.047	0.036	0.038	0.039	0.075	0.046	0.044	-0.097	0.087	-0.029
GCLM (UniProt P48507)	-0.012	0.021	0.006	0.007	0.023	-0.001	-0.034	0.014	0.039	0.016
ENY2 (UniProt Q9NPA8)	0.033	0.03	-0.015	0.002	-0.026	0.043	0.081	0.104	-0.087	-0.019
FAM120B (UniProt Q96EK7)	0.056	-0.032	0.036	0.035	0.02	-0.004	0.044	-0.013	0.007	0.009
FAM98A (UniProt Q8NCA5)	-0.004	-0.026	0.028	-0.048	-0.02	0.01	0.014	-0.05	-0.017	-0.04
ERLIN2 (UniProt O94905)	-0.028	0.051	-0.1	-0.002	-0.047	-0.019	-0.031	-0.039	0.006	-0.013
DVL2 (UniProt O14641)	0.012	-0.028	0.011	-0.015	0.03	-0.055	-0.029	0.001	0.067	-0.073
EDC4 (UniProt Q6P2E9)	0.002	-0.026	-0.022	0.001	0.006	-0.001	-0.02	-0.015	0.014	0.013
GCDH (UniProt Q92947)	-0.038	0.1	-0.023	0.051	0.089	-0.027	0.009	0	0	0.011
FLAD1 (UniProt Q8NFF5)	0.001	-0.108	-0.047	-0.054	-0.035	0.012	0.045	-0.028	-0.027	0.001
DUS2 (UniProt Q9NX74)	0.006	0.007	0.017	0.057	0.027	0.021	0.033	-0.016	0.05	-0.004
EIF2B5 (UniProt Q13144)	0.015	-0.052	-0.017	0.011	0.03	-0.011	-0.054	0.006	0.007	0.027

Target	log2 fold change (erlotinib)	log2 fold change [1]	log2 fold change [2]	log2 fold change [3]	log2 fold change [4]	log2 fold change [5]	log2 fold change [6]	log2 fold change [7]	log2 fold change [8]	log2 fold change (IRAK-1-4 Inhibitor I)
GAPDH (UniProt P04406)	-0.007	-0.032	0.031	0.006	-0.006	-0.005	0.028	0.027	-0.034	0.003
EPB41 (UniProt P11171)	-0.024	-0.021	-0.068	0.006	-0.005	0	0.014	0.004	0.008	-0.028
ECI2 (UniProt O75521)	0.032	0.01	0.024	-0.011	0.022	-0.019	-0.111	-0.03	0.045	0.054
DUS3L (UniProt Q96G46)	-0.009	-0.001	0.048	0.059	0.013	0.032	-0.013	-0.012	-0.007	0.017
GCA (UniProt P28676)	-0.115		-0.037							
EPB41 isoform 4 (UniProt P11171)	-0.128		-0.054			-0.012				0.002
EIF2AK3 (UniProt Q9NZJ5)	-0.014		0.015			-0.049				-0.044
FAM76B (UniProt Q5HYJ3)	-0.027	-0.35	-0.016	-0.137		-0.053	0.046	-0.019	0.061	-0.008
FYB1 isoform 3 (UniProt O15117)	-0.019	-0.043	-0.003	-0.073	0.009	0.015	-0.025	-0.012	0.028	0.024
GC isoform 3 (UniProt P02774)		0.039		-0.019		-0.199	0.012	0.051	0.055	0.15
GIPC3 (UniProt Q8TF64)	-0.049		0.091		-0.025	0.063		0.008	0.139	0.101
EXO5 (UniProt Q9H790)	0.279		0.012		-0.226	0.085				-0.028
FOXL2 (UniProt P58012)	0.274		-0.129		-0.006	-0.085		-0.024	0.187	0.026
EPB41, A0A2R8Y783		-0.136		0.09	-0.058		0.017	-0.001	0.346	
GDE1 (UniProt Q9NZC3)	0.042		0.02		-0.032	0.097		0.05	0.027	-0.01
DUSP22 isoform 2 (UniProt Q9NRW4)	-0.016	0.157	0.007	0.075	0.051	0.035	0.143			-0.028
GART (UniProt C9JZG2)					0.092	0.007		-0.025	-0.011	0.078
DYRK1A isoform 2 (UniProt Q13627)	-0.064		-0.476		0.247	0.069				-0.595
GBA2 (UniProt Q9HCG7)	-0.088		0.063		0.035	-0.055		0.007	0.041	0.01
FADS3 (UniProt Q9Y5Q0)	0.075	-0.355	-0.052	0.118	0.016	-0.072	-0.124	0.109	-0.291	-0.097

Target	log2 fold change (erlotinib)	log2 fold change [1]	log2 fold change [2]	log2 fold change [3]	log2 fold change [4]	log2 fold change [5]	log2 fold change [6]	log2 fold change [7]	log2 fold change [8]	log2 fold change (IRAK-1-4 Inhibitor I)
EPS8L2 (UniProt Q9H6S3)	0.082		0.009		0.037	0.133		-0.108	0.055	-0.086
DST isoform 3 (UniProt Q03001)	0.005		0.181		-0.085			-0.034	-0.043	
EHHADH (UniProt Q08426)	-0.05		0.08		-0.029	0.007		0.045	-0.106	-0.09
DTWD1 (UniProt Q8N5C7)	0.01	0.082	-0.039	-0.004	-0.048	-0.025	0.039	0.01	0.047	-0.01
FTSJ1 isoform 2 (UniProt Q9UET6)		-0.149		0.055			-0.039	0.051	0.059	
GAPVD1 (UniProt Q14C86)					-0.016					
ETFRF1 (UniProt Q6IPR1)	-0.032	-0.008	-0.048	0.083	-0.064	-0.038	-0.063			-0.002
EPN2 (UniProt I3L356)					-0.143					
ESRRB isoform 1 (UniProt O95718)	0.1		-0.783 (active)		-0.021	0.016				0.236
FNDC3A (UniProt Q9Y2H6)	0.198		0.024			-0.112				0.04
DTL (UniProt Q9NZJ0)	0.106	-0.053	0.012	0.067	-0.029	-0.002	-0.072			0.006
EID1 (UniProt Q9Y6B2)	0.089		-0.172			0.096		0.064	0.091	0.044
FOXJ2 (UniProt Q9P0K8)	0.102		0.056		0.139	0.026		0.138	-0.036	-0.03
FAT1 (UniProt Q14517)	-0.004		0.006			0.126		-0.119	0.128	-0.053
FAM111A (UniProt Q96PZ2)	-0.025	-0.04	-0.01	0.002		-0.088	-0.088	0.046	0.022	-0.088
FAM204A (UniProt Q9H8W3)	-0.021	-0.018	-0.014	0.11		0.018	-0.008			0.01
FMNL2 isoform 3 (UniProt Q96PY5)	-0.02		-0.064			0.083				-0.092
ERG28 (UniProt Q9UKR5)					-0.015			0.072	-0.066	
EWSR1 (UniProt H7BY36)		-0.711		-0.346	0.111	-0.208	-0.428	-0.011	-0.035	-0.074
ELAVL4 (UniProt P26378)	0.073	0.047	-0.063	-0.047		0.015	0.002	0.029	0.036	-0.012
